D2 antagonist: antagonists of human D2 dopamine receptor. HEK293 TREx D2 cells, calcium flux, dopamine EC80. inhibition, % at 10 µM. hit rate 2% among 340,000. P14416; in the data active = inhibition above about 30%; inactive = below that, where a call was filed; also: 0% is about no effect
Target sequence (P14416 whole entry, looked up): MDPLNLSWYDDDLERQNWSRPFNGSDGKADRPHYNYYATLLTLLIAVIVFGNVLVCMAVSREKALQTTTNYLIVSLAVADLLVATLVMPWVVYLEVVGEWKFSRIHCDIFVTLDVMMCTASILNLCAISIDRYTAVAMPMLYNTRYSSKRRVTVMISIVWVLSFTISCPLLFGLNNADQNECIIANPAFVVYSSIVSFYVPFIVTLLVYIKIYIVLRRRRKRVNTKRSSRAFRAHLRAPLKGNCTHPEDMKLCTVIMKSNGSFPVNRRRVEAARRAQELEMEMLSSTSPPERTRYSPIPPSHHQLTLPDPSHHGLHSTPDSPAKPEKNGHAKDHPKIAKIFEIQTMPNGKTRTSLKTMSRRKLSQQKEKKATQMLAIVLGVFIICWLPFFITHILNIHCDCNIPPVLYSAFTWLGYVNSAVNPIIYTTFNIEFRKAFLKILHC
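Overnight-induced (tetracycline, 30 C) HEK293 T-REx cells carrying force-coupled D2 receive a no-wash calcium dye, then compound, then EC80 dopamine at 180 s; signals are read kinetically throughout.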
D2 ag-1: activates the human D2 dopamine receptor. P14416. HEK293 T-REx D2 cells, calcium flux agonist mode. activation, % at 2 µM. hit rate 0.53% among 340,000. AID 485358;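 active = activation over 3 SD above normal in the single-dose calcium agonist read, cut at about 30% in these data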; also: 0% is about no effect
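Tetracycline-induced HEK293 Trex cells with D2 receptor force-coupled to calcium signaling, plated overnight at 30 C and loaded with no-wash calcium dye. Calcium flux read kinetically for 180 s after compound addition; responses flag agonists.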
D2 ag-2: agonists of human D2 dopamine receptor (beta-arrestin). P14416. DiscoveRx PathHunter D2 beta-arrestin, luminescence, 90 min; 100% = 57 uM dopamine signal. activation, % (concentration not given with the values). hit rate 0.084% among 360,000. AID 624465; in the data active = activation above about 40%; inconclusive = between about 15% and that limit
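DiscoveRx PathHunter D2 beta-arrestin cells (2,100/well) attached overnight, then compound-stimulated 90 min at 37 C in HBSS/10 mM HEPES/0.1% Tween-20 buffer; beta-galactosidase complementation read by luminescence after 1 h at ambient temperature. Dopamine 57 uM final (EC100) as control.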
D2 PAM-1: potentiates the human D2 dopamine receptor allosterically. DiscoveRx D2 beta-arrestin cells, luminescence, 90 min; 100% = 57 uM dopamine signal. potentiation, % (no concentration beside the values). P14416. AID 624464. hit rate 0.23% among 360,000; in the data active = potentiation above about 50%; inconclusive = mostly about 30% to 49%
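D2 cells co-treated with compound plus 50 nM dopamine (EC20) for 90 min at 37 deg C to detect potentiation. Beta-arrestin recruitment was read as enzyme-fragment luminescence after 1 h at ambient temperature. Full response was set by 57 uM dopamine.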
D2 PAM-2: D2 dopamine receptor (human) potentiation; potentiation, % at 10 µM; AID 485347; hit rate 0.34% among 340,000; P14416; HEK293 T-REx D2, calcium flux, EC20 dopamine potentiation;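 active = potentiation over 3 SD above the plate norm, cut at about 30% in these data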; also: 0% is about no effect
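Potentiation of an EC20 dopamine calcium response is measured in a force-coupled, tetracycline-inducible Hek293 Trex D2 line. Compound-only kinetic reads over 180 s flag agonists before dopamine addition.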
An asterisk follows results filed as active; ! = not active in a repeat. An excerpt weighted towards active compounds, which were near 2.4% of everything screened.

Screening Cc1ccc(OCCCCN2CCC(C)CC2)c(Br)c1 returned D2 antagonist 107.2*, D2 ag-1 -0.4, D2 ag-2 -7.8, D2 PAM-1 -38.9 and D2 PAM-2 -20.6.
`O=C(NCCc1ccccc1)c1ccc(CSc2nc3ccncc3n2Cc2ccccc2F)cc1` gave D2 ag-1 0.3 and D2 PAM-2 -3.8.
For CCC(CC)C(=O)Nc1nnc(S(=O)(=O)N2CCCCCC2)s1 the results were D2 antagonist 31.9*, D2 ag-1 0.0, D2 ag-2 0.0, D2 PAM-1 -0.4 and D2 PAM-2 -13.1.
For Cc1ccc(C(=O)COC(=O)c2cc(-c3ccccc3)nc3ccccc23)cc1C the results were D2 ag-1 -1.0 and D2 PAM-2 2.5.
Screening COCCNC(=O)COc1cc(=O)n(C)c2ccccc12 returned D2 antagonist -17.7, D2 ag-1 0.2, D2 ag-2 0.9, D2 PAM-1 1.1 and D2 PAM-2 1.6.
CCOc1ccc(CNC(=O)C2CCCN(c3nn4cc(-c5ccc(OC)cc5)nc4s3)C2)cc1 (stereo not given) was read as D2 ag-1 0.7 and D2 PAM-2 -4.5.
Screening CC1(C)S[C@@H]2[C@H](NC(=O)Cc3ccccc3)C(=O)N2[C@H]1C(=O)O returned D2 antagonist 32.8*!, D2 ag-1 0.9, D2 ag-2 -3.0, D2 PAM-1 -11.5 and D2 PAM-2 6.0.
`COc1ccc(Br)cc1CN1CCN(Cc2c[nH]c3ccccc23)CC1` gave D2 antagonist 86.8*, D2 ag-1 1.6, D2 ag-2 -2.8, D2 PAM-1 -15.1 and D2 PAM-2 -21.8.
Cc1ccc(C)c(OCC(=O)N(Cc2nnc(-c3ccccc3Cl)o2)C2CC2)c1 was read as D2 antagonist 33.4*, D2 ag-1 1.9, D2 ag-2 -1.7, D2 PAM-1 -2.4 and D2 PAM-2 0.6.
For CCc1cccc(N=c2c([N+](=O)[O-])nn(-c3ccc4c(c3)OCCO4)n2O)c1 the results were D2 antagonist 6.6, D2 ag-1 -2.1, D2 ag-2 inconclusive, D2 PAM-1 inconclusive and D2 PAM-2 -0.1.
For CCOc1ccccc1NS(=O)(=O)c1ccc(N2CCCCS2(=O)=O)cc1 the results were D2 PAM-2 -3.1.
`O=C(NC(=S)NCc1ccccc1)c1ccccc1` gave D2 antagonist 35.8*, D2 ag-1 -1.0, D2 ag-2 1.0, D2 PAM-1 -8.2 and D2 PAM-2 8.9.
For CSCCC(NC(=O)c1ccccc1)C(=O)NCCc1ccc2c(c1)OCCO2 (stereo not given) the results were D2 antagonist 65.6*, D2 ag-1 0.0, D2 ag-2 1.2, D2 PAM-1 -28.0 and D2 PAM-2 -9.9.
O=C(Cc1ccccc1)NC1CCN(Cc2ccccc2)CC1 was read as D2 antagonist 36.4*, D2 ag-1 1.2, D2 ag-2 -12.3, D2 PAM-1 -20.1 and D2 PAM-2 -26.9.
`Clc1ccc(CN2C3=NCCCN3c3ccccc32)cc1Cl` gave D2 antagonist 75.5*, D2 ag-1 1.1, D2 ag-2 1.0, D2 PAM-1 -10.3 and D2 PAM-2 3.3.
CN(C)NC(=S)Nc1cccc(Cl)c1 was read as D2 antagonist 44.6*, D2 ag-1 0.8, D2 ag-2 3.2, D2 PAM-1 -2.3 and D2 PAM-2 2.1.
`COc1ccc(-c2noc(CN(C)S(=O)(=O)c3c(C)cc(C)cc3C)n2)cc1OC` gave D2 ag-1 3.5 and D2 PAM-2 4.4.
Cc1ccccc1Cn1c(CN2CCC(C(=O)NCCc3ccccc3)CC2)cc2ccccc21 was read as D2 ag-1 0.5 and D2 PAM-2 8.5.
Screening N#Cc1c(N2CCN(C(=O)c3ccco3)CC2)nc(-c2ccccc2)c2c1CCCC2 returned D2 antagonist 31.7*, D2 ag-1 1.0, D2 ag-2 -3.6, D2 PAM-1 -12.1 and D2 PAM-2 2.1.
Screening CC(=O)OCc1cnc(C)c2oc(=O)c(C(=O)Nc3ccc(F)cc3C)cc12 returned D2 ag-1 2.0 and D2 PAM-2 3.9.
`O=C(Nc1ccccc1)c1ccc(NCCN2C(=O)CCC2=O)c([N+](=O)[O-])c1` gave D2 antagonist 58.6*, D2 ag-1 0.2, D2 ag-2 -5.3, D2 PAM-1 -11.2 and D2 PAM-2 3.4.
Screening CCOC(=O)N1CCC(N2CCCC(C(=O)c3cc(C)c(OC)c(C)c3)C2)CC1 (stereo not given) returned D2 ag-2 -2.2 and D2 PAM-1 -5.6.
COc1ccc(N2CCN(CCCn3ccc(NC(=O)OCc4ccccc4)nc3=O)CC2)cc1 was read as D2 ag-2 -9.1 and D2 PAM-1 -0.4.
For COc1ccc(NC(=O)NCCCN2CCc3ccccc3C2)cc1 the results were D2 antagonist 42.9*, D2 ag-1 1.3, D2 ag-2 3.8, D2 PAM-1 -9.5 and D2 PAM-2 -34.2.
`Cn1cc(C(=O)NCc2ccccc2)c(=O)c2cc(S(=O)(=O)N3CCCCCC3)ccc21` gave D2 ag-1 -0.6 and D2 PAM-2 8.3.
Cc1ccc(Nc2nc3ccccc3c3nnc(C)n23)c(C)c1 was read as D2 ag-1 -1.0 and D2 PAM-2 6.9.
Screening O=c1oc2c(O)cccc2cc1-c1nc2ccccc2[nH]1 returned D2 antagonist -114.5, D2 ag-1 149.1*, D2 ag-2 5.2, D2 PAM-1 14.9 and D2 PAM-2 -0.5.
For Cn1c(=S)[nH]c2scc(-c3cccs3)c2c1=O the results were D2 ag-2 14.4 and D2 PAM-1 67.5*.
`COc1ccccc1CCNS(=O)(=O)c1cn(C)c(=O)n(C)c1=O` gave D2 antagonist -13.4, D2 ag-1 0.4, D2 ag-2 -7.3, D2 PAM-1 -7.6 and D2 PAM-2 -4.8.
For CCCS(=O)(=O)c1nc(S(=O)(=O)c2ccc(C)cc2)c(N2CCN(CC)CC2)s1 the results were D2 antagonist 67.4*, D2 ag-1 0.2, D2 ag-2 -5.3, D2 PAM-1 -34.1 and D2 PAM-2 -22.9.
Screening Nc1nc(Cl)nc2c1ncn2[C@@H]1O[C@H](CO)[C@@H](O)[C@H]1O returned D2 antagonist 37.4*, D2 ag-1 4.0, D2 ag-2 2.0, D2 PAM-1 -17.3 and D2 PAM-2 12.3.
O=C1Nc2ccccc2Nc2ccccc21 was read as D2 antagonist -8.5, D2 ag-1 0.8, D2 ag-2 -2.1, D2 PAM-1 -6.9 and D2 PAM-2 25.7.
`CC1CCN(CCCOc2ccc(Br)cc2Cl)CC1` gave D2 antagonist 46.8*, D2 ag-1 1.7, D2 ag-2 0.2, D2 PAM-1 -3.3 and D2 PAM-2 -34.1.
For Cc1c(C(=O)Nc2ccc(C(C)C)cc2)sc2nc3n(c(=O)c12)CCC3 the results were D2 ag-1 1.5 and D2 PAM-2 -2.4.

Compound activity: PubChem BioAssay, National Center for Advancing Translational Sciences (NCATS)
